{
  "source": "paper PMC12864922",
  "about": "“TDP-43 directly inhibits mRNA accumulation in neurites through modulation of mRNA stability”",
  "binders": {"B1": {"name": "ENSMUSG00000022095.66|Fam160b2 (ssRNA)", "RNA": "GGGAGUUCUACAGUCCGACGAUCGCUUCGAUAUCCGCAUGCUAACAACUCCAGGGGCCAGGGAGAUGAACUGCUGUCUUUGAGGCUGGCUAAAAAAACAAUCCAGUCCAGAGAGAUGGGGAGGGGGGGAGCAAGAACCCUGUCUGUUACAUUAGGUAUCAUGGAAGCUGCUAAGACUCGGCAGGUUUCUCCGAGGCUUCACGAACAGUAGUGGAGGAGACAGAGGAGGAGGCUGAGGGGAAGCCCCCUCUUCCUGCUCUACCCUCCUGGAGGCUGUUGCAAAAUUCCCAACUGCCUCCUGGCACUCUUGCGGUCGCACUAGUGUGGAAUUCUCGGGUGUCAAGG"}, "B2": {"name": "ENSMUSG00000004113.466|Cacna1b (ssRNA)", "RNA": "GGGAGUUCUACAGUCCGACGAUCGCUUCGAUAUCCGCAUGCUAUGAAGGUUUGUCGCAAAAAUUUAUAUUUAACAGUGUUGAGAGAGAGAGAGAGAGAGCGAGAGAGAGAGAGAUCCAGUCAUGCAACACAAAUGGGAUCUACUUUUAAACAACAGUCCUUUGACUAGUUUGCUGCCUGAAUAAUAUUUACAAACUAAACUUUGGAUUCUGCUCUUGUUUCUACAAUGAUUUUUUGUAUAAAGCAAAGUCCUUGGAUUAAAUAAAAACAACCCAAAAAAAAAAUCAAAAUCAAAACCCAGGAUCUCUUGCGGUCGCACUAGUGUGGAAUUCUCGGGUGUCAAGG"}, "B3": {"name": "ENSMUSG00000031028.203|Tub|203:207;209:214 (ssRNA)", "RNA": "GGGAGUUCUACAGUCCGACGAUCGCUUCGAUAUCCGCAUGCUAUCCUUUCUCUUCCCAGUUCCAGAGAUGAAACCCCUCCGAGUUAAUGUAUAAGGUUGGAAACCUUUCAGUAGGGAAUCAGGCAGUUCCCUGUUGAAAGUUGUCUGAGUUUUUGCACACCAUUCUGAUCUGAUGUGGCCUGUGCCUGGCUCCUCUAUGAGGACUUCGAGCUGUGCACAGACCUUAGCAGGACCACUGCACACUUACACACACACACACAGGCAGCCCAAGGGUUCUGGGGCUGGGCUUGGACACGCCCUCCACUCUUGCGGUCGCACUAGUGUGGAAUUCUCGGGUGUCAAGG"}, "B4": {"name": "ENSMUSG00000061578.408|Ksr2 (ssRNA)", "RNA": "GGGAGUUCUACAGUCCGACGAUCGCUUCGAUAUCCGCAUGCUAAUCAGUCUCUUCCCGGAGGAAGCAUCCGGGGGAAAUGUAUUCCUUCGCCCUGCAAGGAGCCAAUGGGAAGAGAGGGGACCAUAUAGUUAGAGACAUUCCCUACCCCCCGACCACUGACCCGUCCAGACCCUCGCUUCUUACAAUGCCUCUUCUUCUGCCAGACCAGCCACCUGCCCCACUAACACCAAAUGGCUUCUGUCCCUGCUUCACGUUGCAAAUCCUUCAAGACAGAAGUUUCAGAGGGGAUAGUUCCUUCUAACCUCUUGCGGUCGCACUAGUGUGGAAUUCUCGGGUGUCAAGG"}, "B5": {"name": "ENSMUSG00000031028.686|Tub (ssRNA)", "RNA": "GGGAGUUCUACAGUCCGACGAUCGCUUCGAUAUCCGCAUGCUAUAUUUUUGUUCAAAAUUAUCUGGAGUUUUAGACAAACUUGCAAAACUGUGCUUUUAUUAAGUGACUUUUUGAAUAAACUUUUUGGUAUUCUGAAGCAAAUGUAUUUAUUUAUUGGUAUGUGCAAUGACAAACUUGGUAUUUUCCCAUAAUGACAUUAUGUAUGUUGUAGAAUUUAGUGUUUGUCUAAGUACAGACAUGUAUCAACACAUUAAACUUGAACUGUUUGACGGCUGUGUCCUUGGUUUUCAUAGAGAAGAGAACUCUUGCGGUCGCACUAGUGUGGAAUUCUCGGGUGUCAAGG"}, "B6": {"name": "ENSMUSG00000029636.181|Wasf3 (ssRNA)", "RNA": "GGGAGUUCUACAGUCCGACGAUCGCUUCGAUAUCCGCAUGCUACACAGCUCUCUUCUCUCCUGUUGUCGGCACAUUUUCAAUUUUAAAAAGUACCUCACAAGAUAAACUUGAUUCAGCCAGUUGCCCGGGCAGAGACCUGACUUCCCCUCUCCUGCCCUGAUCCUUUUUACCAAAUGGCGAUUCCAUAGUCCUGGCUGAGGCAGGGGCUCAAAGUCCAGUGUCUGCUUUGCAAUUCUGGAAGGACAGCUGCUUAUUUAAAUAAGUCUGUGAUAUCCGCAGGCUUGGGUUACAGGGAGGACCUUCUCUUGCGGUCGCACUAGUGUGGAAUUCUCGGGUGUCAAGG"}, "B7": {"name": "ENSMUSG00000029028.53|Lrrc47|5:9;12:16;18:22;45:49;64:68;70:74;86:90;93:97;118:122;134:139;141:145;147:151;163:168;170:174;191:195;197:201;208:212;214:218;235:2 … (ssRNA)", "RNA": "GGGAGUUCUACAGUCCGACGAUCGCUUCGAUAUCCGCAUGCUAUGUCACACAAGCAUACGCACACCUGUAGAUCUUUGUAGGUGUAGCAUACCUGUAGGUAUCUGGCACACGCAUACCUGUAGAUGUCACACAAGCACACGAUAUGCUGUAGGUAUCUGGCACACCUGUAGGUGUCACACACGCACACGCACACCUGUGGGUGUCACACACGCACACCUGUAGGUGUCUGUAGCACACGCAUACCUGCAGCACACGCACACCUGUAGAUCUCUAUAGCACACGCACACCUGUAGGGGUCUGUGCUCUUGCGGUCGCACUAGUGUGGAAUUCUCGGGUGUCAAGG"}, "B8": {"name": "ENSMUSG00000028439.163|Fam219a (ssRNA)", "RNA": "GGGAGUUCUACAGUCCGACGAUCGCUUCGAUAUCCGCAUGCUAUCUUCAAGAGCAAGCUUAAGGAAAUACAGUGAGCCAAGUGGCUGUAUGAUAUGGUAUGGUAUGGUAUGGUAUGGUAUGGUAUGGUAUGCACAUGUGUGUGCAUGUGUGUGUGCCUGUGUGUGUGCGUGUGCGUGUGUGUAUGUGUGUGCGUGUGUGUGUGUGUGUGUUGUACCCGAGUGUGUGUUGAGCCUAUCUGUCCAGGGAACCAGAUUGGUGUCCGAGAUGAGGAAAUGGCUGUGGCCUGGGAAAUCAGUGAGAGGCUCUUGCGGUCGCACUAGUGUGGAAUUCUCGGGUGUCAAGG"}, "B9": {"name": "ENSMUSG00000028439.168|Fam219a (ssRNA)", "RNA": "GGGAGUUCUACAGUCCGACGAUCGCUUCGAUAUCCGCAUGCUAGAGCCAAGUGGCUGUAUGAUAUGGUAUGGUAUGGUAUGGUAUGGUAUGGUAUGGUAUGCACAUGUGUGUGCAUGUGUGUGUGCCUGUGUGUGUGCGUGUGCGUGUGUGUAUGUGUGUGCGUGUGUGUGUGUGUGUGUUGUACCCGAGUGUGUGUUGAGCCUAUCUGUCCAGGGAACCAGAUUGGUGUCCGAGAUGAGGAAAUGGCUGUGGCCUGGGAAAUCAGUGAGAGGCCGCUUGGGAAUGAGAAUGCAGUGGACUGACUCUUGCGGUCGCACUAGUGUGGAAUUCUCGGGUGUCAAGG"}, "B10": {"name": "ENSMUSG00000028439.165|Fam219a (ssRNA)", "RNA": "GGGAGUUCUACAGUCCGACGAUCGCUUCGAUAUCCGCAUGCUAAGCUUAAGGAAAUACAGUGAGCCAAGUGGCUGUAUGAUAUGGUAUGGUAUGGUAUGGUAUGGUAUGGUAUGGUAUGCACAUGUGUGUGCAUGUGUGUGUGCCUGUGUGUGUGCGUGUGCGUGUGUGUAUGUGUGUGCGUGUGUGUGUGUGUGUGUUGUACCCGAGUGUGUGUUGAGCCUAUCUGUCCAGGGAACCAGAUUGGUGUCCGAGAUGAGGAAAUGGCUGUGGCCUGGGAAAUCAGUGAGAGGCCGCUUGGGAAUCUCUUGCGGUCGCACUAGUGUGGAAUUCUCGGGUGUCAAGG"}, "B11": {"name": "ENSMUSG00000028439.169|Fam219a (ssRNA)", "RNA": "GGGAGUUCUACAGUCCGACGAUCGCUUCGAUAUCCGCAUGCUAAGUGGCUGUAUGAUAUGGUAUGGUAUGGUAUGGUAUGGUAUGGUAUGGUAUGCACAUGUGUGUGCAUGUGUGUGUGCCUGUGUGUGUGCGUGUGCGUGUGUGUAUGUGUGUGCGUGUGUGUGUGUGUGUGUUGUACCCGAGUGUGUGUUGAGCCUAUCUGUCCAGGGAACCAGAUUGGUGUCCGAGAUGAGGAAAUGGCUGUGGCCUGGGAAAUCAGUGAGAGGCCGCUUGGGAAUGAGAAUGCAGUGGACUGAAAGCACCUCUUGCGGUCGCACUAGUGUGGAAUUCUCGGGUGUCAAGG"}, "B12": {"name": "ENSMUSG00000028439.164|Fam219a (ssRNA)", "RNA": "GGGAGUUCUACAGUCCGACGAUCGCUUCGAUAUCCGCAUGCUAAGAGCAAGCUUAAGGAAAUACAGUGAGCCAAGUGGCUGUAUGAUAUGGUAUGGUAUGGUAUGGUAUGGUAUGGUAUGGUAUGCACAUGUGUGUGCAUGUGUGUGUGCCUGUGUGUGUGCGUGUGCGUGUGUGUAUGUGUGUGCGUGUGUGUGUGUGUGUGUUGUACCCGAGUGUGUGUUGAGCCUAUCUGUCCAGGGAACCAGAUUGGUGUCCGAGAUGAGGAAAUGGCUGUGGCCUGGGAAAUCAGUGAGAGGCCGCUUCUCUUGCGGUCGCACUAGUGUGGAAUUCUCGGGUGUCAAGG"}, "B13": {"name": "ENSMUSG00000028439.167|Fam219a (ssRNA)", "RNA": "GGGAGUUCUACAGUCCGACGAUCGCUUCGAUAUCCGCAUGCUAUACAGUGAGCCAAGUGGCUGUAUGAUAUGGUAUGGUAUGGUAUGGUAUGGUAUGGUAUGGUAUGCACAUGUGUGUGCAUGUGUGUGUGCCUGUGUGUGUGCGUGUGCGUGUGUGUAUGUGUGUGCGUGUGUGUGUGUGUGUGUUGUACCCGAGUGUGUGUUGAGCCUAUCUGUCCAGGGAACCAGAUUGGUGUCCGAGAUGAGGAAAUGGCUGUGGCCUGGGAAAUCAGUGAGAGGCCGCUUGGGAAUGAGAAUGCAGUGCUCUUGCGGUCGCACUAGUGUGGAAUUCUCGGGUGUCAAGG"}, "B14": {"name": "ENSMUSG00000028439.166|Fam219a (ssRNA)", "RNA": "GGGAGUUCUACAGUCCGACGAUCGCUUCGAUAUCCGCAUGCUAAGGAAAUACAGUGAGCCAAGUGGCUGUAUGAUAUGGUAUGGUAUGGUAUGGUAUGGUAUGGUAUGGUAUGCACAUGUGUGUGCAUGUGUGUGUGCCUGUGUGUGUGCGUGUGCGUGUGUGUAUGUGUGUGCGUGUGUGUGUGUGUGUGUUGUACCCGAGUGUGUGUUGAGCCUAUCUGUCCAGGGAACCAGAUUGGUGUCCGAGAUGAGGAAAUGGCUGUGGCCUGGGAAAUCAGUGAGAGGCCGCUUGGGAAUGAGAAUCUCUUGCGGUCGCACUAGUGUGGAAUUCUCGGGUGUCAAGG"}},
  "note": "In all, about 9,900 sequences were measured (“r (bound/input frequency ratio)”: median about 0.7, highest 2% from about 6.5 on). This is one part of a sample in which the highest values are shown more often than they occur.",
  "data": [
    {"target": "TDP-43 (Homo sapiens, UniProt Q13148 1-414)", "sequence (Q13148 whole entry)": "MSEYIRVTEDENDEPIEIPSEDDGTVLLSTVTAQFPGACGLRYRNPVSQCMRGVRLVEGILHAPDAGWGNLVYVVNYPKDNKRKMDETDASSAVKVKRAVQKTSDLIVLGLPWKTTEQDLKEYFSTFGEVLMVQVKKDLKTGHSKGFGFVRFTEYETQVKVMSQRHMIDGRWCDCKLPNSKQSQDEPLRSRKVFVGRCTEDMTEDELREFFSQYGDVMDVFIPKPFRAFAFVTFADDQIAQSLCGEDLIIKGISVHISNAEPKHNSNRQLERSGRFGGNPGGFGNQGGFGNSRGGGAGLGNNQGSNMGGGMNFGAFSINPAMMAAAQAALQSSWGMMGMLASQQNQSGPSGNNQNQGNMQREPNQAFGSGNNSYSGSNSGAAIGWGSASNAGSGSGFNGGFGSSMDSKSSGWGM", "experiment": "RNA Bind-n-Seq with designed 260-mer pool; 25 mM Tris-HCl, 150 mM KCl, 3 mM MgCl2, BSA (printed 500 mg/mL), 20 units/mL SUPERase IN; pH not stated; 500 nM RNA pool, 1 h, 4 C; TDP-43 5, 50, 500 nM; high values mean tight binding", "details": "protein: recombinant; tags: SBP (GST cleaved off with PreScission; pGEX-GST-SBP)", "summary_of_the_method": "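An in vitro-transcribed pool of 260-nt 3′ UTR oligos (500 nM) was incubated for 1 h at 4 °C with recombinant SBP-tagged TDP-43 at 5, 50 or 500 nM held on streptavidin beads. The buffer contained 25 mM Tris-HCl, 150 mM KCl, 3 mM MgCl2, BSA and SUPERase IN. Biotin-eluted bound RNA was sequenced, and binding, R, is each oligo's normalized read abundance in the bound sample over that in input.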", "values": [
      {"binder": "B1", "binding signal": "0.965 R (bound/input frequency ratio)"},
      {"binder": "B2", "binding signal": "0.589 R (bound/input frequency ratio)"},
      {"binder": "B3", "binding signal": "1.57 R (bound/input frequency ratio)"},
      {"binder": "B4", "binding signal": "1.09 R (bound/input frequency ratio)"},
      {"binder": "B5", "binding signal": "0.181 R (bound/input frequency ratio)"},
      {"binder": "B6", "binding signal": "0.344 R (bound/input frequency ratio)"},
      {"binder": "B7", "binding signal": "0.453 R (bound/input frequency ratio)"},
      {"binder": "B8", "binding signal": "5.79 R (bound/input frequency ratio)"},
      {"binder": "B9", "binding signal": "7.15 R (bound/input frequency ratio)"},
      {"binder": "B10", "binding signal": "6.33 R (bound/input frequency ratio)"},
      {"binder": "B11", "binding signal": "6.41 R (bound/input frequency ratio)"},
      {"binder": "B12", "binding signal": "8.42 R (bound/input frequency ratio)"},
      {"binder": "B13", "binding signal": "6.28 R (bound/input frequency ratio)"},
      {"binder": "B14", "binding signal": "6.86 R (bound/input frequency ratio)"}
    ]}
  ]
}
